A selection: hits, their analogues and other compounds. The true share with any hit is near 1.7%.
Glioma ERSR ind – inducers of ER stress response in human glioma cells; U87-MG GRP78 promoter luciferase reporter, 16 h; Potency, µM, inactives show top-dose activation, hits mostly activators; 420,000 tested, 0.02% active; AID 602332; note: potency is the fitted concentration of half-maximal effect; series mostly up to about 76 µM; % of control where 0% means no effect; nearly all actives have a fitted effect of over 35% in size
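Stably transfected U87-MG glioma cells carrying a GRP78-based luciferase sensor; 16 h compound incubation. Luminescence end-point read 10 min after Bright-Glo addition at room temperature.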
rTrxR1 inhibitor – inhibitors of rat thioredoxin reductase 1; Potency, µM (doses to about 114 µM), for inactives: top-dose activity change, negative = inhibition, usual class: inhibitors; 390,000 tested, 1% active; recombinant rTrxR1, NADPH fluorescence consumption, selenite substrate; O89049; AID 588453; note: potency is the fitted concentration of half-maximal effect; % is set by controls: 0 for no effect and ±100 for the full control effect; nearly all actives have a fitted effect of over 65% in size
Target sequence (O89049 whole entry, looked up): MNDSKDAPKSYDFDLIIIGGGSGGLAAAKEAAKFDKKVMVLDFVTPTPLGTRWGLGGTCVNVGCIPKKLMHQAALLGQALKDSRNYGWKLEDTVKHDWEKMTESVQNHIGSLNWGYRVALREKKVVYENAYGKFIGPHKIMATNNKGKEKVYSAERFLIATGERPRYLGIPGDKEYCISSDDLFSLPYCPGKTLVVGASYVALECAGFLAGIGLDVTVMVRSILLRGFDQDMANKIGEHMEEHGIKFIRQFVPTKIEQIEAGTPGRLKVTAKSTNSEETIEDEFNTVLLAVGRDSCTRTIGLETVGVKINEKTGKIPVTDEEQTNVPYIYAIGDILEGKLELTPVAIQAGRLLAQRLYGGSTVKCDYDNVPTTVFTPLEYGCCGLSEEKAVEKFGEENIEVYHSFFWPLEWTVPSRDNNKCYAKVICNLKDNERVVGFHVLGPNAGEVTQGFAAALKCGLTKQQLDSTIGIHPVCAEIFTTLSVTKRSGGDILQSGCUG
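Rat TrxR1 (90 nM in the dispensed reagent) was pre-reduced with 400 uM NADPH for 5 min at room temperature, then incubated with compound for 15 min. After 400 uM selenite was added, NADPH fluorescence (Ex 340/Em 450 nm) was followed for 8 min.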
TrxR1 substrate – is turned over as a substrate by rat TrxR1 | purified TrxR1 substrate turnover, NADPH consumption readout | O89049 | 390,000 tested, 0.01% active | Potency, µM (highest dose often 114 µM), for the others: top-dose activity change, negative = substrate turnover; note: potency is the fitted concentration of half-maximal effect; % is set by controls: 0 for no effect and ±100 for the full control effect; nearly all actives have a fitted effect of over 50% in size
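Rat TrxR1, dispensed at 90 nM, was prereduced with 400 uM NADPH (final) for 5 min at ~22 deg C, then incubated with compound 15 min before 400 uM selenite. A first-read NADPH fluorescence drop versus no-compound background flagged substrates.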
Apoferritin bind – candidate novel general anesthetic via apoferritin binding | apoferritin/1-aminoanthracene competitive binding, fluorescence | Potency, µM (doses to about 77.5 µM), without a hit: at the top dose activity change, negative = displacement, hits mostly inhibitors | 350,000 tested, 0.074% active; note: potency is the fitted concentration of half-maximal effect; % is set by controls: 0 for no effect and ±100 for the full control effect; nearly all actives have a fitted effect of over 20% in size
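Concentration-response curves derived by four-parameter Hill fitting of normalized fluorescence, where compounds displaced 1-AMA from 10 uM horse apoferritin following a brief 10 min room-temperature incubation; propofol titration acted as positive control.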
12-LOX inh – blocks human arachidonate 12S-lipoxygenase. AID 1671190. Potency, µM (highest dose often 108 µM), for inactives: at the highest dose activity change, negative = inhibition, hits mostly inhibitors. 580,000 tested, 1.1% active. P18054. purified 12hLO, xylenol orange hydroperoxide absorbance; note: potency is the fitted concentration of half-maximal effect; % is set by controls: 0 for no effect and ±100 for the full control effect
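Purified human 12hLO (150 nM final) in 25 mM Hepes, 0.01% Triton X-100, pH 7.0 was preincubated 15 min at room temperature with compound. Then 40 uM arachidonic acid was added, 30 min. Hydroperoxide was read by Fe-XO absorbance ratio 573/405 nm.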
mIDH1 inhibitor – blocks human mutant IDH1 R132H enzyme; IDH1-R132H enzyme, NADPH consumption, diaphorase/resazurin fluorescence; O75874; 390,000 tested, 0.093% active; Potency, µM (top dose mostly 76.6 µM), without a hit: top-dose activity change, negative = inhibition, usual class: inhibitors; AID 602179; note: potency is the fitted concentration of half-maximal effect; % is set by controls: 0 for no effect and ±100 for the full control effect; nearly all actives have a fitted effect of over 65% in size
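IDH1-R132H (0.5 ug/mL dispensed) in pH 7.5 Tris buffer was preincubated 30 min with compound, then given a substrate mix of 0.016 mM NADPH and 2 mM alpha-KG for 80 min at room temperature; remaining NADPH was read by diaphorase/resazurin fluorescence.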
Resorufin autofl – interferes with resorufin fluorescence in IDH1 counter-screen; 750 tested, under 10 active; inhibition of signal, % at 51.2 µM; shares compounds with mIDH1 inhibitor; Resorufin detection reagent fluorescence interference, cell-free;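 note: 0% = wells with normal resorufin and full inhibition = wells lacking resorufin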
WT IDH1 inh – selectivity of mutant IDH1 inhibitors: human wild-type IDH1. shares compounds with mIDH1 inhibitor. WT IDH1 enzyme, NADPH diaphorase/resazurin fluorescence. Potency, µM (top dose mostly 115 µM), inactives show at the top dose activity change, negative = inhibition, hits mostly inhibitors. 750 tested, 9% active. AID 623995;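 note: potency is the fitted concentration of half-maximal effect; 0% = full WT IDH1 enzyme control and full inhibition = no enzyme wells; nearly all actives have a fitted effect of over 55% in size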
IDH1 R132H conf – inhibits human mutant IDH1 enzyme in cherrypick confirmation; shares compounds with mIDH1 inhibitor; IDH1 R132H enzyme, NADPH diaphorase/resazurin fluorescence; Potency, µM (doses to about 76.6 µM), for inactives: at the top dose activity change, negative = inhibition, hits mostly inhibitors; 750 tested, 83% active; AID 624002; note: potency is the fitted concentration of half-maximal effect; nearly all actives have a fitted effect of over 50% in size
The depositor's hits bear a star; i = inactive; ? = inconclusive; / = no result given; [ ] = dose if it differs, or a comment. Calls come from the whole dose curve; as a rule, active = well fitted curve in the direction sought with a large enough effect; inconclusive = small, poorly fitted or top-dose-only effect, or another doubt; inactive = no such curve, though single readings can be large; an effect the other way counts as inactive or inconclusive.

SMILES	Glioma ERSR ind	rTrxR1 inhibitor	TrxR1 substrate	Apoferritin bind	12-LOX inh	mIDH1 inhibitor	Resorufin autofl	WT IDH1 inh	IDH1 R132H conf
CCOc1ccc(C2c3c(-c4cc(C)ccc4O)n[nH]c3C(=O)N2Cc2cccnc2)cc1OCC (centres undefined)	-4%	14%	-1%	-24%	-7%	?	-3	0%	35µM*
C/C(=N\NC(=S)Nc1c(C)cccc1C)c1cc2ccccc2o1	-2%	20%	7%	-9%	?	-5%	/	/	/
N=c1c(S(=O)(=O)c2ccccc2)cc2c(=O)n3ccccc3nc2n1CC1CCCO1 (centres undefined)	-1%	38%[57.1 µM]	111%	29%	?	?	-2	8%	35µM*
CCCCCC(=O)c1c(O)cc(OC)c(Cl)c1O	-7%	/	/	-2%	19%	/	/	/	/
Cc1cccc(-c2nc(CS(=O)CC(=O)NC3CCCC3)c(C)o2)c1 (centres undefined)	-3%	?	8%[57.1 µM]	-10%	33%	2%	/	/	/
Cc1sc2cc3c(c(C(=O)c4ccccc4)[n+]2c1C)-c1cccc2cccc-3c12	-4%	14%[57.1 µM]	8%[57.1 µM]	-6%	?	2%	/	/	/
COc1ccc(N2C(=O)CCSC23C(=O)N(Cc2ccc(F)cc2)c2ccccc23)cc1Cl (centres undefined)	0%	15%	-4%	?	0%	?	3	1%	32µM*
O=C(CCc1ccccc1)NNC(=O)Nc1cccc(Cl)c1	-5%	18%	7%	-16%	472%	12%	/	/	/
CCOC(=O)CSC1=NC(=O)/C(=C/c2ccc(Br)cc2)S1	-8%	22%[57.1 µM]	9%[57.1 µM]	-9%	40µM*	?	1	71µM*	35µM*
O=C(C1CC(=O)N(c2n[nH]c3ccccc23)C1)N1CCN(c2ccc(Cl)cc2)CC1 (centres undefined)	/	/	/	/	-3%	/	/	/	/
COc1cc2ccc(=O)oc2cc1O	-1%	-5%[57.1 µM]	619%[57.1 µM]	i	12%	0%	/	/	/
N#CC1=C(N)C2=CCCC[C@H]2[C@H](c2cccc(F)c2)C1(C#N)C#N	?	?	-15%	5%	?	46µM*	-8	48%	45µM*
Cc1cnc(C(=O)NC2C[C@H]3CC[C@@H](C2)N3C(=O)c2nn(C)c3ccccc23)cn1 (some centres undefined)	/	/	/	/	59%	/	/	/	/
CCN(C(=O)CSc1nc2n[nH]c(C)c2c(=N)n1-c1ccc(Cl)c(C)c1)c1cccc(C)c1	12%	9%	6%	0%	31%	46µM*	-1	-11%	22µM*
CCOC(=O)N1CCN(Cc2nc(N)nc(Nc3ccc(Oc4ccccc4)cc3)n2)CC1	-8%	?	-14%[57.1 µM]	-22%	24%	52µM*	2	-7%	?
COc1cccc(CN(Cc2ccco2)c2cnc(S(C)(=O)=O)nc2C(=O)Nc2ccccc2)c1	/	/	/	/	31%	/	/	/	/
C[S+](=O)([O-])N1CC2(CCN(Cc3cccc(C(N)=O)c3)C2)Cc2ccccc21 (centres undefined)	/	/	/	/	7%[6.33 µM]	/	/	/	/
CCN(CC)c1ccc(/C=N/NC(=O)Cc2nnc(NC(=O)Nc3ccccc3)s2)cc1	7%	4%	-4%	116%	-9%	4.1µM*	-8	-8%	6.3µM*
